This is part of a sample that, as a whole, favours compounds with a hit. Of some 83,000 tested, about 20% had one in any assay.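 Interpretation: 100, growth as untreated; towards 0, rising growth inhibition; 0, no net growth; 0 to -100, cell death. Compounds scoring below 10 were considered active.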 Values without a mark were called inactive. Calls of active or inactive are those of the source.
Legend:
Assay in all cases: NCI-60 one-dose screen, 48 h (100 = growth as untreated, 0 = no growth, -100 = all killed)
Settings in all cases: 10 µM unless noted
DU-145 prostate = tested on: DU-145 prostate
K-562 leukemia = tested on: K-562 leukemia
MALME-3M melanoma = tested on: MALME-3M melanoma
MDA-MB-231 breast = tested on: MDA-MB-231 breast
RXF 393 renal = tested on: RXF 393 renal
SF-268 CNS = tested on: SF-268 CNS
SF-295 CNS = tested on: SF-295 CNS
SF-539 CNS = tested on: SF-539 CNS
UACC-257 melanoma = tested on: UACC-257 melanoma
M14 melanoma = tested on: M14 melanoma
HCT-15 colon = tested on: HCT-15 colon
HT29 colon = tested on: HT29 colon
SNB-75 CNS = tested on: SNB-75 CNS
SNB-19 CNS = tested on: SNB-19 CNS
U251 CNS = tested on: U251 CNS
PC-3 prostate = tested on: PC-3 prostate
SK-MEL-5 melanoma = tested on: SK-MEL-5 melanoma
UACC-62 melanoma = tested on: UACC-62 melanoma
LOX IMVI melanoma = tested on: LOX IMVI melanoma
SK-MEL-28 melanoma = tested on: SK-MEL-28 melanoma

SMILES	growth (DU-145 prostate)	growth (K-562 leukemia)	growth (MALME-3M melanoma)	growth (MDA-MB-231 breast)	growth (RXF 393 renal)	growth (SF-268 CNS)	growth (SF-295 CNS)	growth (SF-539 CNS)	growth (UACC-257 melanoma)	growth (M14 melanoma)	growth (HCT-15 colon)	growth (HT29 colon)	growth (SNB-75 CNS)	growth (SNB-19 CNS)	growth (U251 CNS)	growth (PC-3 prostate)	growth (SK-MEL-5 melanoma)	growth (UACC-62 melanoma)	growth (LOX IMVI melanoma)	growth (SK-MEL-28 melanoma)
C=CCn1c(C)nc2cc(Nc3nc(Cl)nc4ccccc34)ccc21	105%	74.8%	122%	89.9%	87.4%	89.9%	84.8%	97.4%	102%	110%	92.3%	98.8%	96.9%	107%	95.5%	82%	91.4%	93.1%	104%	107%
Fc1c[c-]c(-c2ccccn2)c(F)c1.[CH3-].[Pt+2].c1ccc(P(C[PH+](c2ccccc2)c2ccccc2)c2ccccc2)cc1	5.54% (active)	4.93% (active)	-83.2% (active)	-59% (active)	-82.3% (active)	16.9%	6.1% (active)	-86.3% (active)	-4.95% (active)	-20% (active)	-51.4% (active)	1.16% (active)	-14.1% (active)	-54.8% (active)	-71.7% (active)	-33.2% (active)	-97.1% (active)	-18.7% (active)	-92.9% (active)	-51.2% (active)
COc1cccc(-c2nc3sccn3c2/C=C/C(=O)c2ccc(C(F)(F)F)cc2)c1	88.4%	51.8%	104%	89.6%	67.7%	89.2%	106%	96.6%	73.9%	85.4%	69.1%	75.3%	81.7%	79.7%	83.2%	63.2%	71.5%	66.1%	88.3%	83.6%
N=C1C(c2nc(-c3ccc(Br)cc3)cs2)=C(O)CN1CC1CCCO1 (stereo not given)	69.7%	64.1%	112%	90.9%	83%	87.9%	91.5%	81.4%	84.3%	91.5%	89.5%	97.5%	78.5%	87.4%	74.9%	7.86% (active)	102%	105%	60.7%	107%
C[n+]1cc2c3c(ccc2c2ccc4cc5c(cc4c21)OCO5)OCO3	-94.4% (active)	-5.22% (active)	-76.9% (active)	-76.2% (active)	-77.1% (active)	-93.1% (active)	-63.1% (active)	-71.8% (active)	-87.6% (active)	-76.8% (active)	-81.2% (active)	-84.9% (active)	-78.8% (active)	-87.1% (active)	-82.2% (active)	-72.8% (active)	-99.4% (active)	-66.7% (active)	-73.9% (active)	-92.1% (active)
CN(C)c1ccc(/C=C/C(=O)c2cccc(Nc3nc(Nc4ccccc4)nc(Nc4ccccc4)n3)c2)cc1	99.4%	67.7%	88.2%	81.8%	77.5%	97.2%	129%	87.9%	110%	91.5%	80.5%	53.8%	5.3% (active)	99.1%	91.5%	81.7%	69.5%	91.2%	88.7%	75%
CCN(CC)CCCNc1ccc(Nc2ccc(OC)cc2)cc1	90.7%	34.1%	104%	34.6%	90.5%	77.5%	120%	98.6%	87.4%	94.7%	105%	67.5%	80%	102%	79.8%	55.3%	91.2%	95.8%	86.4%	101%
